Laboratory results published in PubChem BioAssay (EPA / NIEHS).
Records with an inconclusive call do not appear. Calls of active or inactive are those of the source. Rule for the calls: active = hit-call score of the fitted dose curve at least 0.9, where 1 is the maximum; inconclusive = response in the unintended direction; inactive = score below 0.9.

Columns and labels:
[1] = TOX21_p53_BLA_p2_viability: Viability Assessment in the Tox21 HCT-116 p53 Agonism Beta-lactamase Assay, Phase 2 (AID 2283591);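 note: compound exposure lasted 16 h at 37 °C; actives lower the ATP signal meaning cytotoxicity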
How it was run: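 HCT-116 p53-bla cells (4000/well) rested 5 h at 37C, then received compounds in DMSO (217-fold dilution) for 16 h at 37C, 5% CO2. After the CCF4 read, CellTiter-Glo was added; ATP luminescence was read after 30 min at room temperature.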

[2] = target: Cellular tumor antigen p53 (Homo sapiens) (UniProt P04637); assay: TOX21_p53_BLA_p2_ratio: Tox21 HCT-116 p53 Agonism Beta-lactamase Assay, Ratio, Phase 2 (AID 2283592)
Sequence of Cellular tumor antigen p53 (Homo sapiens) (P04637 whole entry, looked up): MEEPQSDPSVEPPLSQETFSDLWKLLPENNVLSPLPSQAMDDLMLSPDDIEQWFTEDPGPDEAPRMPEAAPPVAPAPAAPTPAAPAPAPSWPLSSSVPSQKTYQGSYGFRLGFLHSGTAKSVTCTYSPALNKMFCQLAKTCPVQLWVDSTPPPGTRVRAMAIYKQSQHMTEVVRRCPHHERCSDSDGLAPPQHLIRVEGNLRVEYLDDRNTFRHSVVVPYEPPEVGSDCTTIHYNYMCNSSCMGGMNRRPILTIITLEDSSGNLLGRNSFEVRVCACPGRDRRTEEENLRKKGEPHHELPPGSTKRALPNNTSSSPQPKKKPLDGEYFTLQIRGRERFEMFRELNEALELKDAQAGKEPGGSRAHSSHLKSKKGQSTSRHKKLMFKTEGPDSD
How it was run: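 In this cell-based reporter format, HCT116 cells were dosed with chemicals delivered from DMSO by 217-fold dilution and incubated 16 h at 37C. Emission at 460 and 530 nm after 2 h CCF4-AM loading provided the ratio, fitted upward versus DMSO.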

[3] = TOX21_p53_BLA_p3_viability: Viability Assessment in the Tox21 HCT-116 p53 Agonism Beta-lactamase Assay, Phase 3 (AID 2283593);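 note: cells exposed to compound for 16 h before reading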
How it was run: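 HCT-116 cells (4000/well) rested 5 h at 37C, then got DMSO compounds by pin tool (217-fold dilution) for 16 h at 37C, 5% CO2. After the bla read, CellTiter-Glo was added and luminescence read at 30 min, room temperature.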

[4] = TOX21_p53_BLA_p4_viability: Viability Assessment in the Tox21 HCT-116 p53 Agonism Beta-lactamase Assay, Phase 4 (AID 2283597);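 note: hits lower the luminescence signal meaning cytotoxicity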
How it was run: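 We seeded HCT116 p53 reporter cells at 4000/well and waited 5 h. We then added compounds in DMSO at a 217-fold dilution and incubated for 16 h. Viability was read as CellTiter-Glo luminescence after 30 min at RT.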

[5] = TOX21_p53_BLA_p5_viability: Viability Assessment in the Tox21 HCT-116 p53 Agonism Beta-lactamase Assay, Phase 5 (AID 2283600)
How it was run: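 Compounds, pinned from DMSO at 217-fold dilution, were left on the cells for 16 h. The viability endpoint was ATP content measured by CellTiter-Glo luminescence, where falling signal reflects cytotoxicity.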

[6] = target: Cellular tumor antigen p53 (Homo sapiens) (UniProt P04637); assay: TOX21_p53_BLA_p5_ratio: Tox21 HCT-116 p53 Agonism Beta-lactamase Assay, Ratio, Phase 5 (AID 2283599)
How it was run: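 HCT-116 cells carrying a p53-inducible beta-lactamase reporter were seeded at 4000 cells/well and dosed after 5 h with compound in DMSO (217-fold dilution). After 16 h at 37C, CCF4-AM substrate was added for 2 h, and the 460/530 nm emission ratio was scored as gain-of-signal versus DMSO.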

[7] = target: Cellular tumor antigen p53 (Homo sapiens) (UniProt P04637); assay: TOX21_p53_BLA_p4_ratio: Tox21 HCT-116 p53 Agonism Beta-lactamase Assay, Ratio, Phase 4 (AID 2283601)
How it was run: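 HCT116 cells carrying an inducible beta-lactamase reporter were plated at 4000 cells/well, rested 5 h, then exposed to compounds in DMSO (217-fold dilution) for 16 h at 37C. CCF4-AM substrate was loaded 2 h at room temperature; 460/530 nm emission ratio scored gain-of-signal versus DMSO.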

Compound: CCCc1cc(C(N)=S)ccn1
- outcome [1]: inactive
- outcome [2]: inactive
- outcome [3]: inactive
- outcome [4]: inactive
- outcome [5]: inactive

Compound: Oc1ccccc1C=NCc1ccccc1
- outcome [1]: inactive
- outcome [2]: inactive
- outcome [3]: inactive
- outcome [4]: inactive
- outcome [6]: inactive
- outcome [5]: inactive
- outcome [7]: inactive

Compound: O=[N+]([O-])c1ccc(CCO)cc1
- outcome [1]: inactive
- outcome [2]: inactive
- outcome [3]: inactive
- outcome [4]: inactive
- outcome [6]: inactive
- outcome [7]: inactive

Compound: Cc1cc(O)c(C(C)C)cc1Cl
- outcome [1]: inactive
- outcome [2]: inactive
- outcome [3]: inactive
- outcome [4]: inactive
- outcome [6]: inactive
- outcome [5]: inactive
- outcome [7]: inactive

Compound: CCCC(C)c1ccccc1O (stereo unspecified)
- outcome [1]: inactive
- outcome [2]: inactive
- outcome [3]: inactive
- outcome [4]: inactive
- outcome [6]: inactive
- outcome [5]: inactive
- outcome [7]: inactive

Compound: C=CCONC(CCC)=C1C(=O)CC(C)(C)C(C(=O)OC)=C1O
- outcome [1]: inactive
- outcome [2]: inactive
- outcome [3]: inactive
- outcome [4]: inactive
- outcome [6]: inactive
- outcome [7]: inactive

Compound: COc1ccc(CNCC(O)COc2ccc3[nH]c(=O)ccc3c2)cc1OC (stereo unspecified)
- outcome [1]: inactive
- outcome [2]: inactive
- outcome [3]: inactive
- outcome [4]: inactive
- outcome [6]: inactive
- outcome [5]: inactive
- outcome [7]: inactive

Compound: CC(C)(Oc1ccc(C2CCCc3ccccc32)cc1)C(=O)O (stereo unspecified)
- outcome [1]: inactive
- outcome [2]: inactive
- outcome [3]: inactive
- outcome [4]: inactive
- outcome [5]: inactive

Compound: CC(C)c1cc2c(cc1S(=O)(=O)O)[C@@]1(C)CCC[C@@](C)(C(=O)O)[C@@H]1CC2
- outcome [1]: inactive
- outcome [2]: inactive
- outcome [3]: inactive
- outcome [4]: inactive
- outcome [6]: inactive
- outcome [7]: inactive

Compound: C=CCN1C[C@H](C(=O)N(CCCN(C)C)C(=O)NCC)C[C@@H]2c3cccc4[nH]cc(c34)C[C@H]21
- outcome [1]: inactive
- outcome [2]: inactive
- outcome [3]: inactive
- outcome [4]: inactive
- outcome [6]: inactive
- outcome [5]: inactive
- outcome [7]: inactive

Compound: O=C(O)c1ccc2cc(O)ccc2c1
- outcome [1]: inactive
- outcome [2]: inactive
- outcome [3]: inactive
- outcome [4]: inactive
- outcome [6]: inactive
- outcome [7]: inactive

Compound: C[C@]12C=CC(=O)N[C@@H]1CC[C@@H]1[C@@H]2CC[C@]2(C)[C@@H](C(=O)Nc3cc(C(F)(F)F)ccc3C(F)(F)F)CC[C@@H]12
- outcome [1]: inactive
- outcome [2]: inactive
- AC50 [3]: 7.37 µM (active)
- outcome [4]: inactive
- outcome [6]: inactive
- outcome [5]: inactive
- outcome [7]: inactive

Compound: CCN(CC)CCNC(=O)c1ccc(NS(C)(=O)=O)cc1
- outcome [1]: inactive
- outcome [2]: inactive
- outcome [3]: inactive
- outcome [4]: inactive
- outcome [5]: inactive
